The target of assay [1] is Retinoic acid receptor RXR-alpha (Homo sapiens) (UniProt P19793). Description: ATG_RXRa_TRANS: Attagene TRANS-FACTORIAL HepG2 Assay for human Retinoid X Receptor alpha (RXRa) (AID 2283012; active means hit-call score of the fitted dose curve at least 0.9, where 1 is the maximum). In short, it runs like this:
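Measures exogenous chimeric NR-GAL4 activity in transfected HepG2 liver cells after 24 h of dosing. Induced reporter mRNA was detected by RT-PCR with capillary electrophoresis, and gain of signal was analysed against DMSO.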

For assay [2], the target named is human Retinoid X Receptor beta (RXRb), RXRB (gene 6257) (UniProt P28702). Description: ATG_RXRb_TRANS: Attagene TRANS-FACTORIAL HepG2 Assay for human Retinoid X Receptor beta (RXRb) (AID 2283013; active means hit-call score of the fitted dose curve at least 0.9, where 1 is the maximum). In short, it runs like this: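 Chimeric receptor-Gal4 activity was assessed in transiently transfected human HepG2 cells after 24 h exposure. Transcripts from GAL4-UAS reporters were quantified by fluorescent RT-PCR and capillary electrophoresis, with DMSO as negative control and baseline.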
Sequence of human Retinoid X Receptor beta (RXRb), RXRB (gene 6257) (P28702 whole entry, looked up, the tested form may be a part): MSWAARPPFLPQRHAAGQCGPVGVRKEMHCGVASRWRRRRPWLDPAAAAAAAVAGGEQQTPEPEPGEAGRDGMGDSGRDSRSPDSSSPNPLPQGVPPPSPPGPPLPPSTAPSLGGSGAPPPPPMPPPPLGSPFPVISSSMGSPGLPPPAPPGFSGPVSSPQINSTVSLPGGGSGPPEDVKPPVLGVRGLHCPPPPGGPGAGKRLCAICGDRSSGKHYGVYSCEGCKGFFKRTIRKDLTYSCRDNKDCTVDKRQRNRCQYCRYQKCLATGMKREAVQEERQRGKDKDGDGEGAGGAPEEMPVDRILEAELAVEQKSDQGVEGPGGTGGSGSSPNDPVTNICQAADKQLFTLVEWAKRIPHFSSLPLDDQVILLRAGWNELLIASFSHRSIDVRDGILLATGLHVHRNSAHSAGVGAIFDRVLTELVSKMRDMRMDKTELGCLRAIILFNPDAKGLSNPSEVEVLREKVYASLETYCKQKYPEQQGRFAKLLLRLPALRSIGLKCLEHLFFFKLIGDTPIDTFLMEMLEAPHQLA

Read-out in assay [3]: E-selectin (Homo sapiens) (UniProt P16581)
Description: BSK_3C_Eselectin: BioMAP Diversity Plus: 3C Assay for Eselectin Biomarker Activity (AID 2283015).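 Further: cell surface E-selectin protein quantified by ELISA 24 h after dosing.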 Conditions: primary human endothelial cells (HUVEC); actives raise or lower the signal. In outline: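 Primary human umbilical vein endothelial cells (3C system), read 24 h after compound addition; E-selectin measured by ELISA. Bidirectional curve fitting against DMSO baseline; cytotoxicity by parallel SRB total-protein staining.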

Read-out in assay [4]: Interleukin-1 alpha (IL1a), IL1A (gene 3552)
Description: BSK_BE3C_IL1a: BioMAP Diversity Plus: BE3C Assay for Interleukin-1 alpha (IL1a) Biomarker Activity (AID 2283016). Conditions: primary human bronchial epithelial cells; actives raise or lower the signal. In outline: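 Signal from IL-1a ELISA, taken 24 h after chemical dosing of human bronchial epithelial cells, is compared with DMSO as baseline using bidirectional curve fitting.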

Read-out in assay [5]: Monocyte Chemoattractant Protein-1 (MCP1), CCL2 (gene 6347)
Description: BSK_3C_MCP1: BioMAP Diversity Plus: 3C Assay for Monocyte Chemoattractant Protein-1 (MCP1) Biomarker Activity (AID 2283017). The conditions noted are these: primary human endothelial cells (HUVEC); actives raise or lower the signal. In short, it runs like this: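 Human umbilical vein endothelial cells (3C system) exposed to chemicals for 24 h; MCP-1 quantified by ELISA against the DMSO baseline with bidirectional fitting, and parallel SRB staining used to assess cytotoxicity.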

Read-out in assay [6]: Monocyte Chemoattractant Protein-1 (MCP1), CCL2 (gene 6347)
Description: BSK_4H_MCP1: BioMAP Diversity Plus: 4H Assay for Monocyte Chemoattractant Protein-1 (MCP1) Biomarker Activity (AID 2283018). The conditions noted are these: primary human endothelial cells (HUVEC); actives raise or lower the signal. In outline: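 Endothelial cells from umbilical vein were treated with test chemical, then after 24 h MCP-1 levels were quantified by ELISA; endpoint values came from bidirectional fitting with DMSO as baseline of activity.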

Read-out in assay [7]: Human Leukocyte Antigen - DR isotype (HLADR), HLA-DRA (gene 3122)
Description: BSK_3C_HLADR: BioMAP Diversity Plus: 3C Assay for Human Leukocyte Antigen - DR isotype (HLADR) Biomarker Activity (AID 2283019). The conditions noted are these: primary human endothelial cells (HUVEC); actives raise or lower the signal. In outline: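 HUVEC monoculture, HLA-DR measured by ELISA 24 h after chemical dosing. Fitted bidirectionally against DMSO baseline; parallel SRB staining assessed cytotoxicity, with 3C proliferation read by SRB at 48 h.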

Read-out in assay [8]: Interleukin-8 (IL8), CXCL8 (gene 3576)
Description: BSK_3C_IL8: BioMAP Diversity Plus: 3C Assay for Interleukin-8 (IL8) Biomarker Activity (AID 2283020). Conditions: primary human endothelial cells (HUVEC); actives raise or lower the signal. In short, it runs like this:
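Endothelial primary cells of human umbilical vein origin are dosed with chemical; after 24 h the IL-8 biomarker is measured by ELISA, and concentration–response is fitted in both directions versus DMSO.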

Read-out in assay [9]: Monokine induced gamma interferon (MIG), CXCL9 (gene 4283)
Description: BSK_3C_MIG: BioMAP Diversity Plus: 3C Assay for Monokine induced gamma interferon (MIG) Biomarker Activity (AID 2283021). Conditions: primary human endothelial cells (HUVEC); actives raise or lower the signal. In outline: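 Endothelial primary cells (human umbilical vein) are dosed with test chemical in the 3C system. MIG levels are measured by ELISA at 24 h and fitted in both directions relative to DMSO.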

Assay [10] deals with human Vitamin D Receptor (VDR), VDR (gene 7421) (UniProt P11473). Description: ATG_VDR_TRANS: Attagene TRANS-FACTORIAL HepG2 Assay for human Vitamin D Receptor (VDR) (AID 2283022; active means hit-call score of the fitted dose curve at least 0.9, where 1 is the maximum). In short, it runs like this:
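HepG2 cells were transiently transfected with GAL4-UAS reporter units and a chimeric VDR-Gal4 construct, then dosed for 24 hours. Reporter mRNA was quantified by RT-PCR, fluorescent labeling, HpaI digestion and capillary electrophoresis; gain of signal analysed vs DMSO.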

Assay [11] can be described thus: BSK_3C_SRB: Viability Assessment in the BioMAP Diversity Plus: 3C Assay (AID 2283023).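 Further: fitted both ways against DMSO so a hit may be signal rise or drop.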 The conditions noted are these: primary human endothelial cells (HUVEC). In outline:
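Human umbilical vein endothelial cells in the 3C system, treated 24 h. Total protein measured by 0.1% sulforhodamine B staining after 10% TCA fixation, read at 560 nm; bidirectional fit versus DMSO.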

Read-out in assay [12]: Matrix Metallopeptidase 1 (MMP1), MMP1 (gene 4312)
Description: BSK_BE3C_MMP1: BioMAP Diversity Plus: BE3C Assay for Matrix Metallopeptidase 1 (MMP1) Biomarker Activity (AID 2283024). Conditions: primary human bronchial epithelial cells; actives raise or lower the signal. In outline:
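MMP1 signal, measured by ELISA after a 24 h chemical exposure of human primary bronchial epithelial cells, is analysed with bidirectional fitting using DMSO as negative control.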

A short description of assay [13]: BSK_3C_Vis: BioMAP Diversity Plus: 3C Assay for Morphology Visualization (AID 2283025).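 Further: fitted both ways so gain or loss versus DMSO counts.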 The conditions noted are these: primary human endothelial cells (HUVEC). In short, it runs like this: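 Morphology read by light microscopy serves as a background control for the multiplexed 3C assay in human umbilical vein endothelial cells, taken 24 h after dosing, with DMSO as the negative control and bidirectional curve fitting.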

Read-out in assay [14]: Pselectin, SELP (gene 6403)
Description: BSK_4H_Pselectin: BioMAP Diversity Plus: 4H Assay for Pselectin Biomarker Activity (AID 2283026). Conditions: primary human endothelial cells (HUVEC); actives raise or lower the signal. In short, it runs like this: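 Endothelial primary cells (human umbilical vein) are dosed, incubated 24 h, and assayed for surface P-selectin by ELISA; responses in either direction are fitted relative to the DMSO negative control.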

Assay [15] is described as follows: BSK_4H_SRB: Viability Assessment in the BioMAP Diversity Plus: 4H Assay (AID 2283027).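 Further: cells exposed to compound for 24 h before staining.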 Conditions: primary human endothelial cells (HUVEC). In outline:
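Cytotoxicity readout: sulforhodamine B (0.1%) staining of total protein after 10% TCA fixation, measured at 560 nm in human umbilical vein endothelium at 24 h. DMSO set the baseline; fitting was bidirectional.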

Assay [16] is described as follows: BSK_BE3C_SRB: Viability Assessment in the BioMAP Diversity Plus: BE3C Assay (AID 2283028). The conditions noted are these: primary human bronchial epithelial cells. In short, it runs like this:
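Human bronchial epithelial primary cells in confluent culture, 24 h after chemical dosing; total protein by 0.1% SRB staining after 10% TCA fixation, read at 560 nm. Bidirectional fitting versus DMSO baseline.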

Read-out in assay [17]: Thrombomodulin, THBD (gene 7056)
Description: BSK_3C_Thrombomodulin: BioMAP Diversity Plus: 3C Assay for Thrombomodulin Biomarker Activity (AID 2283029). The conditions noted are these: primary human endothelial cells (HUVEC); actives raise or lower the signal. In outline: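 Endothelial cells from umbilical vein are dosed with test chemical and incubated 24 h. Thrombomodulin is then quantified by ELISA, with DMSO serving as negative control and activity baseline.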

Read-out in assay [18]: Urokinase-type plasminogen activator receptor (uPAR), PLAUR (gene 5329)
Description: BSK_4H_uPAR: BioMAP Diversity Plus: 4H Assay for Urokinase-type plasminogen activator receptor (uPAR) Biomarker Activity (AID 2283030). The conditions noted are these: primary human endothelial cells (HUVEC); actives raise or lower the signal. In short, it runs like this: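 Human umbilical vein endothelial cells in the 4H system, 24 h after chemical dosing. Cell-surface uPAR measured by ELISA, fitted in both directions versus DMSO; cytotoxicity checked by SRB total protein in parallel cultures.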

Read-out in assay [19]: Vascular endothelial growth factor receptor 2 (Homo sapiens) (UniProt P35968)
Description: BSK_4H_VEGFRII: BioMAP Diversity Plus: 4H Assay for Vascular endothelial growth factor receptor 2 (VEGFR2) Biomarker Activity (AID 2283031). The conditions noted are these: primary human endothelial cells (HUVEC); actives raise or lower the signal. In short, it runs like this:
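Primary human umbilical vein endothelial cells (4H system), 24 h exposure; cell-surface VEGFR2 measured by ELISA. Bidirectional fitting versus DMSO; cytotoxicity checked in parallel by SRB total-protein staining.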

For assay [20], the target named is human Thyroid Receptor alpha (THRa1), THRA (gene 7067) (UniProt P10827). Description: ATG_THRa1_TRANS: Attagene TRANS-FACTORIAL HepG2 Assay for human Thyroid Receptor alpha (THRa1) (AID 2283014; active means hit-call score of the fitted dose curve at least 0.9, where 1 is the maximum). In outline:
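HepG2 cells transiently transfected with chimeric NR-Gal4 and GAL4-UAS reporter units, dosed 24 h. Reporter mRNA quantified by RT-PCR, fluorescent labeling, HpaI digestion and capillary electrophoresis; gain-of-signal fit versus DMSO.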

Each structure is given as a SMILES string. Results filed as inconclusive are left out. Calls of active or inactive are those of the source. How the source made its calls, unless noted: active means hit-call score of the fitted dose curve at least 0.9, where 1 is the maximum; inactive means score below 0.9.

Sequence of human Vitamin D Receptor (VDR), VDR (gene 7421) (P11473 whole entry, looked up, the tested form may be a part): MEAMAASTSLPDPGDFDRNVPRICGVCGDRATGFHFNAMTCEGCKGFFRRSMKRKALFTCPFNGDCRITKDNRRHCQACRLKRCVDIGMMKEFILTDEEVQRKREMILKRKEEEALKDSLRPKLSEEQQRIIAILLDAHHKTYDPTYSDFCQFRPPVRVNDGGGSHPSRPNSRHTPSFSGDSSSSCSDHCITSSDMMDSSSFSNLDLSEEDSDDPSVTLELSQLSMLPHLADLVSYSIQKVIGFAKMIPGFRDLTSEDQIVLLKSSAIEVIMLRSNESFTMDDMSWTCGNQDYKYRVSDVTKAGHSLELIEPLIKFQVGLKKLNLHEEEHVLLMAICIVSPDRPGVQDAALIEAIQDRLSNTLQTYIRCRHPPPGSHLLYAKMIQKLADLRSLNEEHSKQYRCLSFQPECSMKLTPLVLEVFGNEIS
Sequence of Retinoic acid receptor RXR-alpha (Homo sapiens) (P19793 whole entry, looked up, the tested form may be a part): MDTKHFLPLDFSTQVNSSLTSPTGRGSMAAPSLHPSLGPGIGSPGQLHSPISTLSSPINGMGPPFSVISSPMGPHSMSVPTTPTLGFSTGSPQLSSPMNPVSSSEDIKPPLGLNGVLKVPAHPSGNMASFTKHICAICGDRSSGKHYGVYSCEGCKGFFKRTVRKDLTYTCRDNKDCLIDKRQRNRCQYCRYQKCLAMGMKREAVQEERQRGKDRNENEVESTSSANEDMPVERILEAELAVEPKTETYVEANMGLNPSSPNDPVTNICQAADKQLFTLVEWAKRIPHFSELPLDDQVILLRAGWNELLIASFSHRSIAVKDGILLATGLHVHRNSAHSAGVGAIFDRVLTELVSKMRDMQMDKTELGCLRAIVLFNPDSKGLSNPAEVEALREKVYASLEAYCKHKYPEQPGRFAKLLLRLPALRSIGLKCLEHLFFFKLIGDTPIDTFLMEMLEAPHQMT
Sequence of human Thyroid Receptor alpha (THRa1), THRA (gene 7067) (P10827 whole entry, looked up, the tested form may be a part): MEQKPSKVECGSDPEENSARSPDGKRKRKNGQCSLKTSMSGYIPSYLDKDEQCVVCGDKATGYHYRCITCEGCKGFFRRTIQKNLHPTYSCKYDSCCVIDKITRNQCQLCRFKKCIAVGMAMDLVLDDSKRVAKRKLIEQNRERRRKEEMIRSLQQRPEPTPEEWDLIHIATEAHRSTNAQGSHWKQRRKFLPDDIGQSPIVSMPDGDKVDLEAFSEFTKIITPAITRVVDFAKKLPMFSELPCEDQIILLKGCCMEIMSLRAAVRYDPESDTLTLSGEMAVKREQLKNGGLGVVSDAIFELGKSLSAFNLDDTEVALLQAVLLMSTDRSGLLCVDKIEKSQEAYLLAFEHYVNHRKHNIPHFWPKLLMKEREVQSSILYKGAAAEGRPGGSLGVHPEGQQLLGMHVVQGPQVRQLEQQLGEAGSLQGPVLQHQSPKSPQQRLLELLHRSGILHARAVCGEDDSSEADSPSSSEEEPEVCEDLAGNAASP
Sequence of E-selectin (Homo sapiens) (P16581 whole entry, looked up): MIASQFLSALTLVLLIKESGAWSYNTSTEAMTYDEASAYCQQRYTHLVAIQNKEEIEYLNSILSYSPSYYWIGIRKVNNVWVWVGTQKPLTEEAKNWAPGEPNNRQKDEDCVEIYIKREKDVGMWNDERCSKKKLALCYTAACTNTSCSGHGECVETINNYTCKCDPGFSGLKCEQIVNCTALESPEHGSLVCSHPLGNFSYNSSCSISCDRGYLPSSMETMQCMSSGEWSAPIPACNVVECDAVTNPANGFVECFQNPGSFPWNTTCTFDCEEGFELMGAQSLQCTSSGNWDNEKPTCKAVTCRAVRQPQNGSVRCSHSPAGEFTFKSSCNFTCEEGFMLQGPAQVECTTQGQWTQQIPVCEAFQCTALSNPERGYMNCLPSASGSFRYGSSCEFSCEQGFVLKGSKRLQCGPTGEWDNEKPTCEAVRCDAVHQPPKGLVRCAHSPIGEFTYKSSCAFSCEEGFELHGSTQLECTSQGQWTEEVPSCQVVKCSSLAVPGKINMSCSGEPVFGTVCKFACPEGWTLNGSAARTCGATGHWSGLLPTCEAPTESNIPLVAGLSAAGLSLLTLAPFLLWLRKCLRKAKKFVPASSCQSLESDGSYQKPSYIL

For `CCCCCCCCCCCC(=O)OC`, the outcome in assay [1], in assay [3], in [4], in assay [5], in assay [6] and in assay [7] was inactive. Further, the result in [8], in assay [9], in [10], in assay [11], in assay [12] and in assay [13] was inactive. For the same compound, the outcome in assay [14], in [15], in [16], in assay [17], in [18] and in assay [19] was inactive. Also, the AC50 in assay [2] was 57.9 µM (active).
Turning to `Cc1cc(NC(=O)C(=O)O)cc(C)c1Oc1ccc(O)c2c1CCC2`, the compound was classed as inactive in assay [1], in [2], in assay [3], in assay [4], in assay [5] and in [6]. Besides, the outcome in assay [8], in [9], in assay [10], in assay [11], in assay [12] and in [13] was inactive. The result in assay [14], in assay [15], in [16], in assay [17], in assay [18] and in assay [19] was inactive. Besides, the AC50 in assay [20] was 0.00869 µM (active).
`NCCO`: the outcome in assay [1], in [2], in assay [3], in [4], in assay [5] and in assay [6] was inactive. The outcome in assay [7], in assay [8], in assay [9], in assay [11], in [12] and in assay [13] was inactive. Besides, the result in assay [14], in assay [15], in assay [16], in assay [17], in assay [18] and in assay [19] was inactive.
Regarding `Cc1ccc(N(C)C)cc1`, the compound was classed as inactive in assay [1], in assay [2], in assay [20], in [3], in assay [4] and in [5]. For the same compound, the result in assay [6], in [8], in assay [9], in [10], in assay [11] and in assay [12] was inactive. Besides, the result in assay [13], in assay [14], in assay [15], in assay [17], in assay [18] and in [19] was inactive.
As to `Cc1oc(-c2ccccc2)nc1CCOc1cccc2c1ccn2CCC(=O)O`, the AC50 in assay [1] is 44.9 µM (active); in assay [2] it was 8.2 µM (active). The outcome in [3], in assay [4], in [5], in assay [6], in assay [7] and in assay [8] was inactive. Moreover, the outcome in assay [9], in assay [10], in [11], in assay [12], in [13] and in assay [14] was inactive. Besides, the outcome in assay [15], in [17], in assay [18] and in assay [19] was inactive.
For `CCCCCCC(=O)OCC`, the result in [1], in [20], in [3], in [4], in [5] and in assay [6] was inactive. Also, the outcome in assay [8], in [9], in assay [10], in assay [11], in assay [12] and in assay [13] was inactive. For the same compound, the result in [14], in assay [15], in assay [17], in [18] and in assay [19] was inactive. For the same compound, the half-maximal activity concentration (AC50) in assay [2] was 32.5 µM (active).

The record behind these values is PubChem BioAssay (EPA / NIEHS).
